Reference: PubChem BioAssay (NCI)
About 79,000 compounds went through this panel and 15% of them were active in at least one assay; those are over-represented in the sample as a whole. A number with no mark means an inactive call. Activity calls are given as the source filed them. Cut-off read from the data, not from the text of the source: active = growth inhibition above about 70%; inactive = the rest.

Columns and labels:
[1] = NCI Yeast Anticancer Drug Screen. Data for the rad50 strain (AID 155);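 note: 0% = growth of vehicle-only cultures of the same strain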; conditions: S. cerevisiae rad50 strain growth inhibition, stronger effect = higher value
Summary of the method: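 DNA repair mutant yeast, compound exposure, growth read-out; inhibition is taken relative to vehicle.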

[2] = NCI Yeast Anticancer Drug Screen. Data for the mec2-1 strain (AID 157); conditions: S. cerevisiae mec2-1 strain, stronger effect = higher value
Summary of the method: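 Growth inhibition is read against vehicle-treated controls after compound exposure of the mec2-1 yeast strain, which is defective in DNA damage repair or cell cycle control.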

[3] = NCI Yeast Anticancer Drug Screen. Data for the sgs1 mgt1 strain (AID 161);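 note: 0% = growth of cultures given vehicle only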; conditions: S. cerevisiae sgs1 mgt1 strain, stronger effect = higher value
Summary of the method: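 Yeast cells carrying a defined DNA-repair defect were exposed to test compounds. Growth inhibition was measured relative to vehicle-treated controls.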

[4] = NCI Yeast Anticancer Drug Screen. Data for the cln2 rad14 strain (AID 165);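 note: 0% = growth equal to vehicle treated cultures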; conditions: S. cerevisiae cln2 rad14 strain, stronger effect = higher value
Summary of the method: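 Growth inhibition, relative to vehicle-treated controls, is the read-out. The test organism is a yeast strain with defined genetic alterations, cln2 rad14.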

[5] = NCI Yeast Anticancer Drug Screen. Data for the bub3 strain (AID 167); conditions: S. cerevisiae bub3 mutant strain, stronger effect = higher value
Summary of the method: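 In this screen, a yeast mutant lacking normal mitotic checkpoint function is challenged with compound. Relative growth versus vehicle gives the inhibition value.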

[6] = NCI Yeast Anticancer Drug Screen. Data for the mlh1 rad18 strain (AID 175); conditions: S. cerevisiae mlh1 rad18 strain growth inhibition, stronger effect = higher value
Summary of the method: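 Cells of a genetically altered yeast strain, deficient in DNA damage repair, were treated with compound. Their growth was then compared with that of vehicle-treated cultures to give inhibition.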

[7] = at 5.0 µM (retest, dose inferred, filed as 0.5)
[8] = at 50.0 µM (retest, dose inferred, filed as 5.0)

Compound | growth inhibition [1, 7] | growth inhibition [1, 8] | growth inhibition ([1]; at 50.0 µM) | growth inhibition [2, 7] | growth inhibition [2, 8] | growth inhibition ([2]; at 50.0 µM) | growth inhibition [3, 7] | growth inhibition [3, 8] | growth inhibition ([3]; at 50.0 µM) | growth inhibition [4, 7] | growth inhibition [4, 8] | growth inhibition ([4]; at 50.0 µM) | growth inhibition [5, 7] | growth inhibition [5, 8] | growth inhibition ([5]; at 50.0 µM) | growth inhibition [6, 7] | growth inhibition [6, 8] | growth inhibition ([6]; at 50.0 µM)
CC(NNC(=S)NCc1ccccc1)c1cc2ccccc2cn1 (stereo not given) | 12% | 88% (active) | 82.2% (active) | 9% | 93% (active) | 80.8% (active) | 14% | 91% (active) | 86.9% (active) | 3% | 79% (active) | 80% (active) | 11% | 93% (active) | 83.7% (active) | 19% | 93% (active) | 89.7% (active)
CCOc1ccc2nc3cc(Cl)ccc3[n+](C)c2c1 | 20% | 79% (active) | 85.2% (active) | 14% | 87% (active) | 87.3% (active) | 15% | 87% (active) | 82.8% (active) | 10% | 74% (active) | 72.7% (active) | 32% | 88% (active) | 83.9% (active) | 15% | 81% (active) | 86.7% (active)
Cc1ccc(C(=O)/C=C/c2ccccc2)cc1 | 8% | 42% | 52% | -6% | 14% | 13.7% | 1% | 38% | 36.6% | 0% | -22% | -22% | 6% | 19% | 9.3% | 2% | 24% | 82.1% (active)
CCCCc1ccc2c(c1)Nc1cc3ccccc3cc1N2 | -3% | 55% | 86.3% (active) | 1% | 26% | 44.5% | 0% | 56% | 54.9% | -13% | 30% | 33.4% | 6% | 81% (active) | 77.8% (active) | 7% | 59% | 95% (active)
CC1OC(c2ccc3c(c2)OCO3)OC1C (stereo not given) | 1% | 0% | -21.6% | -4% | -7% | 20.1% | -4% | -5% | 24.6% | 0% | -2% | 70.7% (active) | -8% | -23% | 25% | 2% | 0% | 64.7%
CCc1cccc(C)c1NC(=O)C1=C(C)NC(C)=C(C(=O)Nc2c(C)cccc2CC)C1c1ccc2c(c1)OCO2 | 32% | 32% | 91.2% (active) | 27% | 27% | 89.3% (active) | 33% | 33% | 89.6% (active) | 20% | 20% | 84.2% (active) | 26% | 26% | 90% (active) | 37% | 37% | 87.2% (active)
O=S(=O)(Nc1ccc2c3c(cccc13)C=C2)c1ccccc1 | -1% | 98% (active) | 64.5% | -4% | 94% (active) | 75.2% (active) | -7% | 97% (active) | 79.8% (active) | -9% | 96% (active) | 61.3% | -1% | 98% (active) | 63.4% | -2% | 97% (active) | 92.3% (active)
COC(=O)/C(C(C)=O)=C(\OC(C)=O)c1ccc(OC)c(OC)c1 | -14% | 80% (active) | 93.5% (active) | -11% | 93% (active) | 91% (active) | -5% | 88% (active) | 46.2% | -11% | 85% (active) | 95.5% (active) | -2% | 86% (active) | 98.1% (active) | -19% | 91% (active) | 60%
Cc1cccc(C)c1NC(=O)/C(Cl)=C(/Cl)C(=O)O | 66% | 98% (active) | 91.2% (active) | 67% | 99% (active) | 86.2% (active) | 82% (active) | 98% (active) | 88% (active) | 47% | 81% (active) | 82.8% (active) | 85% (active) | 99% (active) | 90% (active) | 63% | 99% (active) | 93.8% (active)
CC1(C)CC(=O)C2=C(C1)Nc1ccccc1CC2c1c[nH]c2ccccc12 (stereo not given) | -6% | 77% (active) | -7.2% | -1% | 85% (active) | 3.35% | -8% | 68% | 5.35% | -62% | 82% (active) | 52.2% | -4% | 68% | 10.8% | 0% | 84% (active) | 0%
